Experimental data as given in PubChem BioAssay (NCATS).
Some of the results follow. Inconclusive results are not listed. Active and inactive are the calls of the source. The call rests on the fitted dose curve; in most records, active means well fitted inhibition curve with a large enough effect; inconclusive means small, poorly fitted or top-dose-only effect; inactive means flat fitted curve, though single readings scatter.

Target: Bifunctional 3'-5' exonuclease/ATP-dependent helicase WRN (Homo sapiens) (UniProt Q14191)
Sequence (Q14191 whole entry, looked up): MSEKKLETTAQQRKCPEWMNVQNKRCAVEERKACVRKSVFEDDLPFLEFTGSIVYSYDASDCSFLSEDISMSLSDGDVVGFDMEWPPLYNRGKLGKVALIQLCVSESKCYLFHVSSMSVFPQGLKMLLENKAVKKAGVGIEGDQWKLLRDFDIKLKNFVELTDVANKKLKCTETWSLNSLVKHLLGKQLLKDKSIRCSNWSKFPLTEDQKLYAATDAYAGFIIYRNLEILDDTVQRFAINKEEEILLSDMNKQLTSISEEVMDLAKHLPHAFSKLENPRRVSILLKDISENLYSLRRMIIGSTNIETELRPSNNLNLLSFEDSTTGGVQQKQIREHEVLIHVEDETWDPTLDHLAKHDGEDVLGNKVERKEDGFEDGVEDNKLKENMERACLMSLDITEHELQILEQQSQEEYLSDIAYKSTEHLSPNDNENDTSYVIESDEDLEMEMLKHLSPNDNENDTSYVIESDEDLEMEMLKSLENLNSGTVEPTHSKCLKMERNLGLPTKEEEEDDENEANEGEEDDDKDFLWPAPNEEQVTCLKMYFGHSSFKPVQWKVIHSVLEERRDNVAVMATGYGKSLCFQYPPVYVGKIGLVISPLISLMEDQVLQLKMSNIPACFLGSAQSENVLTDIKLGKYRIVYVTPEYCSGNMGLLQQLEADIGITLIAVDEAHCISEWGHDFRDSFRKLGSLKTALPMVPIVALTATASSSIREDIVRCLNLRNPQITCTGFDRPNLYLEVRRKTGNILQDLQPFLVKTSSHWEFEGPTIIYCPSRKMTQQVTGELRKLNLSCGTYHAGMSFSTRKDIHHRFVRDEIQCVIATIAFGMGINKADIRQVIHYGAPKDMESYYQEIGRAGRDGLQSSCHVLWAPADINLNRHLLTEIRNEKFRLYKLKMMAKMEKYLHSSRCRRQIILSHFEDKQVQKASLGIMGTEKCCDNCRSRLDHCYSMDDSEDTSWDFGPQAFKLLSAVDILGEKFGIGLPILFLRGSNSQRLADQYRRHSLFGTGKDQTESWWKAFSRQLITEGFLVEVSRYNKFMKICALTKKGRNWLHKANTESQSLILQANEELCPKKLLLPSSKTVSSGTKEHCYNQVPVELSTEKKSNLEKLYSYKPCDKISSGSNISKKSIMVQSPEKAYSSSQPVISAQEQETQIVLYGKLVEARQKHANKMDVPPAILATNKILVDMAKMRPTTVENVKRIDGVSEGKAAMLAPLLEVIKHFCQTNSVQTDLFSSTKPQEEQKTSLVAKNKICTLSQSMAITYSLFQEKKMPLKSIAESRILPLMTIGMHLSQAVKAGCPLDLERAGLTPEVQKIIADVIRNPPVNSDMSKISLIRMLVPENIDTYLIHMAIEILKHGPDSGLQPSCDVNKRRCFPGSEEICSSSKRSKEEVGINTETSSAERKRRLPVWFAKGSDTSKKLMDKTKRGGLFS
Test: qHTS for Inhibitors of WRN Helicase: Confirmatory Assay for Cherry-picked Compounds. (AID 720497); further: nearly all actives have a fitted effect of over 65% in size
Details: WRN helicase DNA unwinding, fluorescence kinetic; series mostly up to 57.1 µM
Source text: Inhibition of DNA repair is proposed as a strategy for combating cancer. Synthetic lethality is an approach that exploits preexisting DNA repair deficiencies in certain tumors to develop inhibitors of DNA repair pathways that compensate for the tumor-associated DNA repair deficiency. Because helicases play critical roles in the DNA damage response and in DNA repair, particularly in actively dividing and replicating cells, characterization of synthetic lethal relationships of DNA helicases may be of value in developing improved anticancer treatment strategies; moreover, small molecules that specifically target a given DNA helicase may be useful for understanding its role in cellular nucleic acid metabolism. The goal of this project is to identify small molecule, non-covalent chemical inhibitors of the Werner syndrome (WS) helicase (WRN), which plays an important role in cell proliferation, the replication stress response, and DNA repair. […] The WRN gene product that is defective in the chromosomal instability disorder has DNA helicase and exonuclease activities and interacts with a number of nuclear proteins to maintain genomic stability. A 1536-well format, fluorescence based, high-throughput screen (AID 651768) has been developed in collaboration with the Brosh Laboratory at the National Institute of Aging (NIA) to screen for inhibitors of the WRN. This is a confirmatory screen to confirm the activity of the selected compounds from the WRN helicase primary assay. Inhibition is the desired outcome for this assay. NIH Chemical Genomics Center [NCGC] NIH Molecular Libraries Probe Centers Network [MLPCN] MLPCN Grant: MH096530 Assay Submitter (PI): Robert Brosh, National Institute of Aging
Three microliter of reagents (buffer in columns 3 and 4 as negative controls; WRN at 20 nM final concentration in columns 1 and 2 as positive controls; columns 5-48 as test reactions) were dispensed into a 1536-well Greiner black plate via a solenoid-valve based nanoliter dispenser. Compounds (23 nL each in columns 5-48) and control (23 nL each in column 2 as dose-response) were transferred to the assay plate via a Kalypsys pintool equipped with a 1536-pin array. Plates were incubated for 15 min at room temperature, followed by a 1 uL addition of substrate (100 nM forked duplex oligonucleotide and 2 mM ATP final concentrations) to start reaction. The plates were transferred into a ViewLux CCD imager where the reaction was measured in a kinetic mode using the standard red fluorescence optics (excitation filter 525 nm, emission filter 598 nm). Maximum inhibition response was normalized to the positive control signal while no inhibition response was normalized to the buffer only wells.
Potency means the concentration at half of the fitted maximal effect.

SMILES	Potency
Cc1c(CC(=O)N2CCN(C(=O)C3COc4ccccc4O3)CC2)c(=O)oc2c(O)c(O)ccc12 (configuration not stated)	2.41 µM (active)
N#C/C(=C\C1=C(N2CCOCC2)C(=C\c2ccccc2)/CC1)C(=O)Nc1ccccc1F	38.3 µM (active)
COc1ccc(Cl)cc1NC(=O)CCS(=O)(=O)c1ccc(Br)cc1	21.5 µM (active)
COc1cccc2c1C(=O)c1c(O)c3c(c(O)c1C2=O)CC(O)(C(C)=NNC(=O)c1ccc(Cl)c(Cl)c1)CC3OC1CC(N)C(O)C(C)O1 (configuration not stated)	1.92 µM (active)
CSc1nnc(SCc2nc3sc(C(=O)O)c(C)c3c(=O)[nH]2)s1	13.6 µM (active)
CN1CCN(S(=O)(=O)c2cccc(C(=O)Nc3sccc3C#N)c2)CC1	24.1 µM (active)
CC(=O)N(C1=C(Cl)C(=O)c2ccccc2C1=O)c1ccc(C(=O)O)cc1	inactive
CCc1ccc2nc3sc(C(=O)Nc4nnc(CC)s4)c(N)c3cc2c1	13.6 µM (active)
CN(C)c1nc(Nc2ccc(Cl)c(Cl)c2)nc(N(C)C)n1	inactive
Cc1ccc(-c2nc(SCc3ccc(Br)cc3)n3[nH]c(=O)cc3n2)cc1	13.6 µM (active)
COC(=O)/C=C\C(=O)Nc1cccc([N+](=O)[O-])c1	inactive
CCN(CC)CCOc1ccc2c(c1)C(=NNC(=O)c1ccccn1)c1cc(OCCN(CC)CC)ccc1-2	13.6 µM (active)
